ChEMBL document CHEMBL4513216, “Probing the Open Global Health Chemical Diversity Library for Multistage-Active Starting Points for Next-Generation Antimalarials” (ACS Infect Dis, 2020)
Screen size: about 65,000 compounds; about 2,100 (3.2%) showed an effect of 50% or more. The median lay at about -52%. Only a selection was taken, and strong results are over-represented in it overall.

What follows are molecules tested on Plasmodium falciparum (assay: Screen against P. falciparum Asexual Blood Stage (ABS), at 5uM). Settings: tested at 5 uM.
Format: functional, Dd2

Structure (SMILES) | INHIBITION [%]
COCCN1CCCC(c2nccnc2-c2cccc(Cl)c2)C1 (stereo unspecified) | 62.9
Cc1nonc1CN(C)c1nc(-c2cccnc2)nc2c1CCNC2 | 69.5
CN(C)S(=O)(=O)N1CC[C@]2(O)CCN(Cc3cccc(F)c3)C[C@@H]2C1 | 20.7
COCCN1CCC(CNC(=O)C2(c3ccccc3)CCC2)C1 (stereo unspecified) | -0.505
c1cnn(CCC2CCCCN2Cc2cnc(C3CCCCC3)nc2)c1 (stereo unspecified) | -9.85
CCOc1ccc(C(=O)N2CCCC2c2c(C)nn(C)c2Cl)cn1 (stereo unspecified) | -37.6
O=S(=O)(c1ccc(-c2cnco2)cc1)N1CCCC(O)(CO)CC1 (stereo unspecified) | -40.8
COC(=O)N1CCC2(CC1)CC(c1ccccc1)CN(C)C2 (stereo unspecified) | -17.2
CN1CCOC(CNCc2ccc(OCc3ccccn3)cc2)C1 (stereo unspecified) | -15.8
CSc1ccc(CNC(c2ccc(F)cc2)c2nccn2C)cc1 (stereo unspecified) | -107
Cc1noc(C(C)C)c1C(=O)NCC1CCN(c2ccccc2)C1 (stereo unspecified) | 35.6
CN1CCCC[C@@H]2[C@H]1[C@@H](c1ccccc1)CCN2C(=O)c1ccccc1 | -15.8
CCC(O)(CNCc1ncc[nH]1)c1ccc(Br)cc1 (stereo unspecified) | 67.5
CC(=O)NCCCNCc1ccc(Cl)c2cccnc12 | -36.6
CC1=N[C@@]2(CC[C@@H]3CN(C(=O)NCc4cccc(F)c4)C[C@@H]32)C(=O)N1 | -94.6
CCC1=NC(SCC(=O)c2ccccc2)c2cc(CC)sc2N1 (stereo unspecified) | -23.2
Cc1ccc(N(CCC#N)C(=O)CN2CCCC2c2ccsc2)cc1 (stereo unspecified) | 46.2
OC1(CNCCN2CCc3ccccc32)CNCCOC1 (stereo unspecified) | -0.439
CN(Cc1ccco1)[C@@H]1CN(Cc2ccccn2)C[C@@H]2CCCO[C@@H]21 | 31.5
CC1(C)CC(N(Cc2ccccc2)Cc2cccnc2)CC(C)(C)N1 | 54.6
Cc1nc(C(=O)NCCS(=O)(=O)N2CCCC2)cs1 | -31.8
CN1CCCN(c2nc(C3CC3)ns2)CC1 | -0.753
Cc1nc(N2CCCC2)ncc1-c1cc(O)nc(N2CCOCC2)n1 | -32.6

Structure (SMILES) | INHIBITION [%]
Cc1cc(C)nc(N2CCCC(c3nccn3CCCN(C)C)C2)c1 (stereo unspecified) | 51.7
CN(CCc1ccncc1)Cc1c(C2CCCC2)[nH]c2ncccc12 | -56.1
Cc1cccc(NC2CCN(C(=O)Nc3ccc(F)c(F)c3)CC2)n1 | -20.3
OC[C@H]1CN(Cc2c(Cl)cncc2Cl)C[C@H]1CN1CCCCCC1 | 12.6
COc1ccc(CN)c(OC(F)F)c1 | -30
Cc1noc(C)c1-c1cccc(C2CCN(S(=O)(=O)N(C)C)CC2)n1 | -81.4
CCc1nnc2n1CCN(Cc1ncc(-c3ccccc3)o1)C2 | 46.9
Cc1c(C)n(Cc2ccncc2)c2nc3c(c(N)c12)CCCCC3 | 21
Fc1cccc(Cl)c1Cn1ncnc1CSCCN1CCCC1 | 61.7
CC(C)n1c(C2CCCN(CCS(C)(=O)=O)C2)nc2ccccc21 (stereo unspecified) | -69.9
Cc1cnn(CCNCc2ccc(OCc3ccccn3)cc2)c1 | -12.3
Cc1csc(N2CCCN(C3Cc4ccccc4C3)CC2)n1 | -1.32
CN(Cc1ccccc1)C(=O)CSc1ccc2c(c1)OCCO2 | -122
CN1CC(=O)N(c2cccc(F)c2)CC12CCN(Cc1nccs1)C2 (stereo unspecified) | -71.1
Cc1csc(N2CCCN(c3cc(C)nc(C)c3C#N)CC2)n1 | -45.8
C=C(C)COc1cccc(C(=O)NC(C)c2nnn[nH]2)c1 (stereo unspecified) | -109
CC(=O)N1CCC2(CCN(Cc3cccc(F)c3)CC2)CC1 | -58.8
CCc1ccc(CN(C/C=C/c2ccccc2)CCOC)nc1 | 54.8
COC(=O)CCC(=O)NCc1cccnc1N1CCc2ccccc2C1 | 58.5
Cc1nnc2n1CCN(Cc1ncc(-c3ccc(F)cc3)o1)C2 | 8.55
Cc1csc(CCCNC(C)CC(=O)Nc2ccc(F)cc2)n1 (stereo unspecified) | 50.5
COc1ccccc1S(=O)(=O)N1CC(N(C)C)Cc2ccccc21 (stereo unspecified) | 64.1
Cc1cnc2n(c1=O)CC(C(=O)NCc1ccccc1Cl)CS2 (stereo unspecified) | -88.7

Structure (SMILES) | INHIBITION [%]
Clc1cc(CN2CCCC(Cn3cncn3)C2)c2ncccc2c1 (stereo unspecified) | 39.2
Cn1cc(CN2CCCN(C(=O)c3cc(Cl)cn3C)CC2)cn1 | -7.21
CSC1=Nc2c(cnn2-c2ccccc2)C2=NCCCN12 | 9.95
COc1cc(OC)cc(C(=O)Nc2ncnc3c2CCC3)c1 | -80.8
Cc1n[nH]cc1CNC1CCN(c2cccc(C(F)(F)F)c2)CC1 | 62.8
CCN1CCC(NC(=O)c2ccc(F)cc2I)CC1 | 50
N#Cc1ccccc1N1CCN(C(=O)NCC(=O)N2CCCC2)CC1 | -1.82
O=C(O)c1ccccc1-c1ccc(CNC(=O)C2CCOCC2)cc1 | -63.2
CS(=O)(=O)N1C[C@@H]2COC[C@]2(CN2CCOCC2)C1 | -107
Cn1cc(S(=O)(=O)NCCc2ccsc2)cn1 | -97
COCCCNC(=O)CN(C)C(C)c1nc(C(C)C)no1 (stereo unspecified) | -119
COc1ccc(C2Nc3ccccc3C3=NCCCN32)cc1OC (stereo unspecified) | -62.4
Cc1nc(CN2CCCC(N(C)CCc3ccncc3)C2)no1 (stereo unspecified) | -138
COCCCNC(=O)c1cc(C(C)C)nc(N2CCCC2)n1 | -93.7
Cc1ccc(N2CCC3(CC2)CCN(C2CCOCC2)CC3)nn1 | -77.4
Cc1cc(Nc2ccc(F)cn2)cc(C2CCN(Cc3ncc[nH]3)C2)n1 (stereo unspecified) | -49.2
CCC(=O)N(CCC(=O)O)Cc1ccc(F)c(F)c1 | -62.6
CN(C)Cc1ccc(C(=O)N2CCCC(COc3ccc(F)cc3)C2)o1 (stereo unspecified) | 17.1
NCC(=O)N1CCCC(c2cncc(Nc3ncccn3)n2)C1 (stereo unspecified) | -81.1
COC(=O)c1sc2cccc(F)c2c1CNC(=O)C1CCOC1 (stereo unspecified) | -5.44
Cc1ccc(C(F)(F)F)cc1C(=O)N[C@H]1CN(CCO)C[C@@H]1C1CC1 | 63.9
CNS(=O)(=O)CCCN1CCCCCC1c1ccc(C)o1 (stereo unspecified) | 10.3
O=C(NCc1nn(-c2ccccc2)c2c1CCC2)C1CC1 | -137

Structure (SMILES) | INHIBITION [%]
Cc1cc(CN2CCC(CNS(=O)(=O)c3ccccc3Cl)CC2)c(C)o1 | 53.6
CC(=O)N1CCc2nc(N3CCCC3)nc(C)c2C1 | 53.8
CCOCC(=O)NCCn1ccc(-c2ccccn2)n1 | -74.8
Cn1ccnc1SCCNC1CCN(c2nc3ccccc3s2)CC1 | 59.7
COc1ccc2c(c1)C(=O)NC1(CC2)CCN(Cc2ccncc2)C1 (stereo unspecified) | -28.2
Cc1ccc(Oc2c(F)cccc2OC[C@@H](N)CC(C)C)cc1 | 65.9
COc1ccc2c(c1)C(NCCc1ncc(C)s1)CCCO2 (stereo unspecified) | -31.7
CN1CCN(C(=O)c2cnsn2)c2cc(F)ccc21 | -79.3
CCc1nnc(Nc2cccc(C3CCN(S(=O)(=O)N(C)C)CC3)n2)s1 | 7.99
Oc1cc(CCC2CCCCN2)cc(-c2cccnc2)c1 (stereo unspecified) | 69
COCCO[C@@H]1CCN(Cc2csc(C)n2)[C@H]1Cc1ccccc1 | 65.8
O=C1CCCC2(CCN(C(=O)c3cnccn3)CC2)N1 | -96.5
O=C(NCCN1CCCC1)c1cc2c(s1)CCN2c1ncccn1 | -36.4
Cc1cc(C(=O)NCC(F)(F)F)c2c(C3CCNCC3)noc2n1 | -42.4
O=C(NC1CCC1)C1=NOC2(CCN(Cc3ccc(F)cc3)C2)C1 (stereo unspecified) | -11.6
COc1cc(N2CCC3(CC2)CN(CCO)c2ccccc23)ncn1 | 47.1
c1cc(CN2CCC3(CCOCC3COCC3CC3)CC2)co1 (stereo unspecified) | 14.4
Cc1nc(CNCc2c(C)nn(C)c2N2CCOCC2)cs1 | 27.5
Cc1ccc(C(C(=O)NC(C)(C)CN2CCCC2)N(C)C)cc1 (stereo unspecified) | 52
Cc1cc(N2CCN(C(=O)c3cc(Cl)c[nH]3)CC2)nc(C)n1 | -19.7
CC(C)c1nnc2n1CCN(Cc1ccc3c(c1)OCCO3)C2 | -93.4
CCCS(=O)(=O)CCSc1cccc(C#N)c1 | -113
NC(=O)c1nc2c(s1)CCN(C(=O)Nc1cccc(Cl)c1)CC2 | -91.8

Structure (SMILES) | INHIBITION [%]
Cn1cnnc1C1CCCN(C(=O)NCCn2ccnc2)C1 (stereo unspecified) | -164
OC1CCN(c2ccnc(NCCN3CCc4ccccc4C3)n2)C1 (stereo unspecified) | -46.6
Cc1ccc(CN2C(=O)CCC23CCC(NCC2CCOC2)CC3)cc1 (stereo unspecified) | -1.23
O=c1oc(-c2cccs2)nn1CC(O)c1ccc2c(c1)CCC2 (stereo unspecified) | -20
CC(=O)Nc1ccc(CN2CCCC(c3cc4ncccc4[nH]3)C2)cc1 (stereo unspecified) | 42.3
Cn1cc(CNCCn2cccn2)c(-c2cccnc2)n1 | -42
O=C(O)C1(Cc2ccc(-c3cccs3)cc2)CCNC1 (stereo unspecified) | -44.3
CNS(=O)(=O)c1cccc(C(C)NCc2ccc(F)c(F)c2)c1 (stereo unspecified) | 11.1
O=C([C@H]1COC[C@H]2CN(C3CCCC3)C[C@H]21)N1CCCO1 | -99.5
Cc1cc(C(=O)NCc2ccnc(N3CCN(C)CC3)c2)sc1C | -5.05
CCOC(=O)CNC(=O)NCc1cccn1Cc1ccccc1F | -158
CC(C)OCCCN1CCCC(c2nc3ccccc3n2C(C)C)C1 (stereo unspecified) | 56
CC1CCC(NCCNC(=O)c2cccs2)CC1 (stereo unspecified) | 63.7
c1cc(C2CC2)n2cnc(C3CN(Cc4ccncc4)CCO3)c2c1 (stereo unspecified) | -50
CC(C)(C)CC(=O)N1CCC(c2nn(CCN)c3nccnc23)C1 (stereo unspecified) | -94.3
Cc1nccn1-c1cccc(C2CCCN(C3CCCCC3)C2)n1 (stereo unspecified) | 44.3
CC(O)CNCc1ccc(OCc2ccc3c(c2)OCCO3)cc1 (stereo unspecified) | -169
CN(C)CCN1C(=O)CCC12CCN(Cc1cccs1)CC2 | 58.2
COc1cccc(O)c1CN1CCCC(Nc2cccc(F)c2)C1 (stereo unspecified) | 51.3
